Columns and labels:
Test in all cases: growth inhibition (% activity, log2 RLU normalised to DMSO / staurosporine); higher = more growth inhibition
Settings in all cases: 33 µM
DIPGX29 = system: DIPGX29 (H3.3 K27M diffuse intrinsic pontine glioma line)
Method in brief: (§1)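 Cells (pHGG lines and H9-derived neural stem cells) were plated on Geltrex-coated 384-well plates and exposed to approved drugs at a single final concentration of about 33 μM, in triplicate, for 7 days at 37 °C, 5% CO2. Log2-transformed CellTiter-Glo luminescence was normalised per plate to % activity between solvent and positive control wells, and the growth-inhibition value is the median over replicates.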

DIPGX37 = system: DIPGX37 (H3.3 K27M diffuse intrinsic pontine glioma line)
Method in brief: as §1

DIPGX7 = system: DIPGX7 (H3.3 K27M diffuse intrinsic pontine glioma line)
Method in brief: as §1

DIPGX9 = system: DIPGX9 (diffuse intrinsic pontine glioma line)
Method in brief: as §1

HGGX39 = system: HGGX39 (paediatric high-grade glioma line)
Method in brief: as §1

HGGX6 = system: HGGX6 (H3.3 G34R paediatric high-grade glioma line)
Method in brief: as §1

HNSC = system: HNSC
Method in brief: as §1

SUDIPGIV = system: SUDIPGIV (diffuse intrinsic pontine glioma line)
Method in brief: as §1

SUDIPGVI = system: SUDIPGVI (diffuse intrinsic pontine glioma line)
Method in brief: as §1

SUDIPGXIII = system: SUDIPGXIII (diffuse intrinsic pontine glioma line)
Method in brief: as §1

Question: With `Cc1cnc(NC(=O)C2=C(O)c3ccccc3S(=O)(=O)N2C)s1` as the molecule, how does the growth inhibition (DIPGX29) read?
Answer: -1.57%

Question: What about the growth inhibition (DIPGX37) of the same molecule?
Answer: 2.24%

Question: What about the growth inhibition (DIPGX7) of the same molecule?
Answer: -0.44%

Question: What about the growth inhibition (DIPGX9) of the same molecule?
Answer: -0.195%

Question: And the growth inhibition (HGGX39)?
Answer: -0.277%

Question: And the growth inhibition (HGGX6)?
Answer: -2.36%

Question: And the growth inhibition (HNSC)?
Answer: 0.475%

Question: What about the growth inhibition (SUDIPGIV) of the same molecule?
Answer: -3.44%

Question: What about the growth inhibition (SUDIPGVI) of the same molecule?
Answer: 1.38%

Question: What about the growth inhibition (SUDIPGXIII) of the same molecule?
Answer: -0.269%

Question: What does the source list for `Cn1c(CNc2ccc(C(=N)N)cc2)nc2cc(C(=O)N(CCC(=O)O)c3ccccn3)ccc21`?
Answer: growth inhibition (DIPGX29): 0.681%; growth inhibition (DIPGX37): 3.45%; growth inhibition (DIPGX7): 1.05%; growth inhibition (DIPGX9): 3.29%; growth inhibition (HGGX39): 2.01%; growth inhibition (HGGX6): -1.53%; growth inhibition (HNSC): 6.58%; growth inhibition (SUDIPGIV): 1.54%; growth inhibition (SUDIPGVI): 0.719%; growth inhibition (SUDIPGXIII): -0.457%

Question: `COC1C(O)CC(=O)OC(C)CC=CC=CC(OC2CCC(N(C)C)C(C)O2)C(C)CC(CC=O)C1OC1OC(C)C(OC2CC(C)(O)C(O)C(C)O2)C(N(C)C)C1O` (stereo not given) was tested. Which growth inhibition (DIPGX29) did it give?
Answer: 0.981%

Question: And the growth inhibition (DIPGX37)?
Answer: 1.73%

Question: And the growth inhibition (DIPGX7)?
Answer: -0.322%

Question: And the growth inhibition (DIPGX9)?
Answer: 0.622%

Question: And the growth inhibition (HGGX39)?
Answer: 1.26%

Question: What about the growth inhibition (HGGX6) of the same molecule?
Answer: 1.89%

Question: And the growth inhibition (HNSC)?
Answer: -0.2%

Question: And the growth inhibition (SUDIPGIV)?
Answer: -0.377%

Question: And the growth inhibition (SUDIPGVI)?
Answer: 1.86%

Question: And the growth inhibition (SUDIPGXIII)?
Answer: 0.183%

Question: How did the growth inhibition (DIPGX29) turn out when `CC1=C(/C=C/C(C)=C/C=C/C(C)=C/C=C/C=C(C)/C=C/C=C(C)/C=C/C2=C(C)CCCC2(C)C)C(C)(C)CCC1` was run?
Answer: -2.65%

Question: And the growth inhibition (DIPGX37)?
Answer: -1.75%

Question: What about the growth inhibition (DIPGX7) of the same molecule?
Answer: -0.22%

Question: What about the growth inhibition (DIPGX9) of the same molecule?
Answer: -2.07%

Question: And the growth inhibition (HGGX39)?
Answer: -4.95%

Question: What about the growth inhibition (HGGX6) of the same molecule?
Answer: -2.28%

Question: What about the growth inhibition (HNSC) of the same molecule?
Answer: -2.5%

Question: What about the growth inhibition (SUDIPGIV) of the same molecule?
Answer: -5%

Question: What about the growth inhibition (SUDIPGVI) of the same molecule?
Answer: -7.28%

Question: What about the growth inhibition (SUDIPGXIII) of the same molecule?
Answer: -0.475%

Question: Which results are given for `O=c1cc[nH]c(=O)[nH]1`?
Answer: growth inhibition (DIPGX29): 0.309%; growth inhibition (DIPGX37): 2.71%; growth inhibition (DIPGX7): 0.41%; growth inhibition (DIPGX9): 1.11%; growth inhibition (HGGX39): 0.158%; growth inhibition (HGGX6): 0.91%; growth inhibition (HNSC): -1.21%; growth inhibition (SUDIPGIV): 0.441%; growth inhibition (SUDIPGVI): 1.23%; growth inhibition (SUDIPGXIII): -16.8%
